# High-throughput results as filed in PubChem BioAssay.
# TIM10 inh = growth inhibitors of TIM10 yeast strain; S. cerevisiae TIM10 strain growth, BacTiter-Glo luminescence, 24 h; inhibition, % at 10 µM; 330,000 tested, 1.4% active; AID 463195;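 active means inhibition of 40% or more at the single tested concentration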;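 further: wild-type TIM10 isogenic control strain grown at permissive 25 °C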
# SKKanGAS inh = inhibitors of SKKanGAS S. pyogenes growth in kanamycin (SK-promoter or general growth effect); BacTiter-Glo, 6 h; inhibition, % at 7.5 µM; 300,000 tested, 1.3% active;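 active means mean replicate score, as percent of positive control median, at least 50; inconclusive means mean below 50 but one replicate at or above 50; inactive means mean and every replicate below 50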;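 further: strain carries kanamycin resistance gene driven by streptokinase promoter and grows in 40 µg/ml kanamycin; loss of luminescence reflects streptokinase promoter inhibition or plain growth inhibition; 0% = median of DMSO wells and 100% = positive control at its reference dose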
# PfHsp90 yeast 2 = growth inhibition of yeast expressing Plasmodium Hsp90 | S. cerevisiae expressing PfHsp90, BacTiter-Glo ATP, 48 h; yeast lacking PDR1 and PDR3 efflux regulators | inhibition, % at 9.4 µM | 310,000 tested, 0.32% active;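 active means every replicate shows inhibition above about 80%, whatever the replicate mean, limit read from the data; inconclusive means mean inhibition reaches the set limit but some replicate falls short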;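 further: 0% = DMSO neutral controls and 100% = 20 µM radicicol positive controls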
# tim10-1 inh = inhibits growth of tim10-1 mutant yeast | 330,000 tested, 2.2% active | S. cerevisiae tim10-1 ts strain growth, BacTiter-Glo, 24 h | AID 463190 | inhibition, % at 20 µM;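 active means inhibition of at least 40%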;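 further: mutant grown at 25 °C; 0% = DMSO wells with yeast and 100% = wells holding no yeast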
# tim23-1 inh = inhibits growth of tim23-1 mutant yeast. S. cerevisiae tim23-1 growth, BacTiter-Glo luminescence, 24 h. inhibition, % at 20 µM. 330,000 tested, 1.3% active;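 active means growth inhibition of the mutant yeast at or above 50%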;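 further: temperature-sensitive mutant grown at 25 °C; plate controls were DMSO-treated mutant yeast for no effect and medium wells lacking yeast for full effect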
# tim10-1 confirm = confirmation of tim10-1 mutant yeast growth inhibitors | shares compounds with tim10-1 inh | S. cerevisiae tim10-1 ts strain growth, BacTiter-Glo, 24 h | inhibition, % at 20 µM | 7,400 tested, 56% active | AID 463213;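 active means inhibition of yeast growth at or above a set limit in either of two repeat tests at 20 µM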;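 further: tim10-1 mutant grown at permissive 25 °C to find synthetic lethal compounds; 0% = DMSO yeast wells and 100% = medium wells without yeast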
# tim10 confirm = confirmation of TIM10 yeast growth inhibitors; shares compounds with TIM10 inh; S. cerevisiae tim10 strain growth, BacTiter-Glo luminescence, 24 h; inhibition, % at 10 µM; 4,600 tested, 63% active;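 active means inhibition of yeast growth at or above a set limit in either of two replicates at 10 µM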;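 further: this counterscreen used the strain with wild-type TIM10; 0% = yeast with DMSO and 100% = medium wells lacking yeast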
# Numbers without * were called inactive; u = inconclusive; x = no result given; ! = not active in a repeat. An excerpt weighted towards active compounds, which were near 4.4% of everything screened.
SMILES,TIM10 inh,SKKanGAS inh,PfHsp90 yeast 2,tim10-1 inh,tim23-1 inh,tim10-1 confirm,tim10 confirm
Cc1nc(N2CCOCC2)[nH]c(=O)c1C,1,-3,-13,-10,14,x,x
CC(C)c1ccc(/C=C/C(=O)n2nnc3ccccc32)cc1,50*,2,-30,55*,31,52*,48*
CN1/C(=C\C(=O)c2ccccc2Cl)c2ccccc2CC1(C)C,28,12,16,36,44,x,x
COc1ccc2cc3cc(C(=O)NCCN4CCN(Cc5ccccc5)CC4)oc3nc2c1,75*,3,-9,57*,39,58*,-21
CCOC(=O)Cc1csc(SCC(=O)N2CCN(c3ccccc3)CC2)n1,-7,x,x,12,17,x,x
CCN(CC)c1ccc(N2C(=NC(=O)C3CC3)SC3CS(=O)(=O)CC32)cc1 (stereo not drawn),-1,-4,7,12,12,x,x
Cc1cccc(/C=N/NC(=O)c2cc(C)nc3ccccc23)n1,1,0,5,-17,5,x,x
CCOC(=O)C1(CCCc2ccccc2)CCN(C(=O)C(C)n2cncn2)CC1 (stereo not drawn),17,-5,28,13,14,x,x
S=C(N/N=C/c1ccco1)NC1CC2CCC1C2 (stereo not drawn),42*,4,-10,51*,49,36*,51*
CCc1ccc(NC(=O)Cn2c3[n+](c4c(F)c(F)ccc42)CCCCC3)cc1,-20,2,50,-7,12,x,x
NC(=S)N/N=C/c1ccc(-c2cc(Cl)cc(Cl)c2)o1,8,-3,-34,29,-5,x,x
CCN(CC)C(=S)SCC(=O)c1ccc(Br)cc1,0,5,-6,24,6,x,x
C=C[C@]1(C)C[C@@H](OC(=O)CSCCN(CC)CC)[C@]2(C)C(C)CC[C@]3(CCC(=O)[C@H]32)[C@@H](C)[C@@H]1O (stereo partly drawn),42*!,104*,21,46*,34,40*!,38*
Cc1ccc(C(C)NC(=O)C23CC4CC(CC(C4)C2)C3)cc1 (stereo not drawn),7,0,x,32,19,x,x
Cc1cccc(C(=O)OCC(=O)NCCN2C(=O)CSC2=O)c1[N+](=O)[O-],8,x,-3,-3,-3,x,x
COc1ccccc1C/C(N)=N/OC(=O)COc1ccc(C)cc1C,43*,-2,1,48*,37,42*,35*
Cc1cc(NCc2ccccc2)nc(-c2ccccc2O)n1,66*,17,x,64*,47,49*,46*
COc1ccccc1/C=C/CN1CCCC(CCC(=O)NCc2ccccc2F)C1 (stereo not drawn),43*,1,9,52*,12,36*,29
Cc1cccc([N+](=O)[O-])c1NC(=O)CSc1nnc2ccccn12,1,x,14,8,20,x,x
N#Cc1ccc(/C=C/C(=O)c2ccco2)cc1,-3,-8,-2,27,8,x,x
Cc1c(Cl)cnc(NC(=O)COC(=O)c2ccc([N+](=O)[O-])s2)c1Cl,66*,17,-76,49*,-19,27,82*
O=[N+]([O-])c1ccc(SNc2ccccc2)c([N+](=O)[O-])c1,x,x,24,x,x,x,x
CCOc1ccc(-c2n[nH]c(C)c2Oc2ccccc2OC)c(O)c1,16,-5,17,20,28,x,x
Cc1cc(C)c2nc3nc(C)c(C)cc3c(N)c2c1,81*,-17,19,62*,49,71*,81*
N#Cc1sc2nc(C3CC3)cc(-c3ccc(Cl)cc3)c2c1N,44*,9,-9,43*,40,36*,-6
CCCn1c(SCC(=O)Nc2ccccc2C(=O)OC)nc2c1c(=O)n(C)c(=O)n2C,46*,0,4,60*,31,45*,46*
Cc1cccc(C)c1NC(=S)Nc1ccc(Cl)c(Cl)c1,52*,20,-9,47*,25,38*,48*
O=C(NN1C(=O)/C(=C/c2cccnc2)SC1=S)C(c1ccccc1)c1ccccc1,42*,-2,x,49*,41,41*,21
COC(=O)C(C(C)=O)C1=C/C(=N\S(=O)(=O)c2ccc(C)cc2)c2ccccc2C1=O (stereo not drawn),43*,7,-5,40*,44,41*,29
CC(OC(=O)C1=Cc2ccccc2OC1)C(=O)NCC1CCCO1 (stereo not drawn),x,x,4,x,x,x,x
